These results are taken from PubChem BioAssay (NCI).

Molecules are shown by their SMILES. This is part of a sample that, as a whole, favours compounds with a hit. Of some 83,000 tested, about 20% had one in any assay.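 Single-dose data. Exposure time 48 hours. Values below 10 considered active.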 Values without a mark were called inactive. Activity calls are given as the source filed them.

Some test systems named below: SK-MEL-2 melanoma; SN12C renal; TK-10 renal; ACHN renal; CAKI-1 renal; A498 renal; MOLT-4 leukemia; SR leukemia; RPMI-8226 leukemia; OVCAR-8 ovarian; OVCAR-5 ovarian; OVCAR-4 ovarian; SK-OV-3 ovarian; OVCAR-3 ovarian; HS 578T breast; NCI/ADR-RES ovarian; UO-31 renal; CCRF-CEM leukemia; IGROV1 ovarian.
Holding throughout (assay): NCI-60 one-dose screen, 48 h (100 = growth as untreated, 0 = no growth, -100 = all killed)
Holding throughout (conditions): 10 µM unless noted

As to `O=C1N/C(=N\c2nccs2)S/C1=C\c1ccc([N+](=O)[O-])cc1`, the growth in the experiment on SK-MEL-2 melanoma is 16.8%; with SN12C renal, 11.9%; with TK-10 renal it was 31.9%; in the experiment on ACHN renal, 11.3%; in the experiment with CAKI-1 renal, 18.8%; with A498 renal it was 33.8%. The growth in the experiment on MOLT-4 leukemia is 11.9%; in the experiment on SR leukemia, 25.5%; in the experiment on RPMI-8226 leukemia, 6.29% (active); in the experiment with OVCAR-8 ovarian it was 14.3%; in the experiment on OVCAR-5 ovarian it was 32.8%; in the experiment with OVCAR-4 ovarian it was 12.4%. The growth in the experiment on SK-OV-3 ovarian is 52.7%; in the experiment on OVCAR-3 ovarian, 12.7%; in the experiment with HS 578T breast, 20.8%; with NCI/ADR-RES ovarian, 8.78% (active).

`CN1CCN(C(=O)CCN(C(=O)Oc2cc3c(c4ccccc24)[C@H](CCl)CN3C(=O)c2cc3cc(OCCCN4CCC4)ccc3[nH]2)[C@H]2CCSSC2)CC1`: the growth is -83% (active) in the experiment with SK-MEL-2 melanoma; 0.64% (active) with SN12C renal; -37.7% (active) with UO-31 renal; -25.7% (active) in the experiment with TK-10 renal; -30.5% (active) in the experiment on ACHN renal; -58.3% (active) in the experiment with CAKI-1 renal. In addition, the growth in the experiment with A498 renal was -40.9% (active); in the experiment on CCRF-CEM leukemia, -35.6% (active); in the experiment on MOLT-4 leukemia, -35.3% (active); in the experiment with SR leukemia, -17.2% (active); in the experiment with OVCAR-8 ovarian, -64.4% (active); in the experiment with OVCAR-5 ovarian, -88.8% (active). Also, the growth with OVCAR-4 ovarian was -30.2% (active); with SK-OV-3 ovarian, -12.4% (active); with IGROV1 ovarian it was -51.5% (active); in the experiment with OVCAR-3 ovarian, -71.7% (active); in the experiment with HS 578T breast, -9.25% (active); in the experiment with NCI/ADR-RES ovarian, -46.7% (active).

`COc1ccc(S(=O)(=O)Nc2ccc(-c3ccc4c(c3)NC(=O)/C4=C\c3ccc[nH]3)cc2)cc1OC`: the growth in the experiment with SK-MEL-2 melanoma is 46.6%; in the experiment with SN12C renal, -0.885% (active); in the experiment with UO-31 renal it was 54.7%; with TK-10 renal, 11.7%; in the experiment on ACHN renal it was -31.4% (active); in the experiment on CAKI-1 renal, -11% (active). Also, the growth is 121% in the experiment on A498 renal; 58.6% in the experiment with CCRF-CEM leukemia; 49% in the experiment on MOLT-4 leukemia; 8.03% (active) with SR leukemia; 1.66% (active) with OVCAR-8 ovarian; 18.5% in the experiment on OVCAR-5 ovarian. The growth in the experiment with OVCAR-4 ovarian is 8.08% (active); in the experiment on SK-OV-3 ovarian, 27.1%; with IGROV1 ovarian it was 29.3%; with OVCAR-3 ovarian it was 57.2%; with HS 578T breast, 23.4%; with NCI/ADR-RES ovarian, 22.1%.

Consider `O=C(Cc1c(-c2cccc([N+](=O)[O-])c2)n(-c2ncnc3c2c(-c2ccccc2)c(-c2ccccc2)n3Cc2ccccc2)[nH]c1=O)c1ccc(Cl)c(Cl)c1`, for which the growth in the experiment with SK-MEL-2 melanoma was 1.5% (active); with SN12C renal it was 38.5%; in the experiment with UO-31 renal, 39.8%; in the experiment on TK-10 renal, 59%; in the experiment on ACHN renal it was 40.4%; in the experiment with CAKI-1 renal it was 21.1%. The growth was 70.3% in the experiment with A498 renal; 51.3% in the experiment with CCRF-CEM leukemia; 41.9% with MOLT-4 leukemia; 59.8% in the experiment with SR leukemia; 12.6% in the experiment with RPMI-8226 leukemia; 66.8% with OVCAR-5 ovarian. The growth with OVCAR-4 ovarian is 31.6%; in the experiment on SK-OV-3 ovarian it was 72.2%; in the experiment with IGROV1 ovarian, 33.8%; in the experiment on OVCAR-3 ovarian, 46.5%; with HS 578T breast, 20.2%; with NCI/ADR-RES ovarian it was 51.6%.

As for `COc1ccc(-c2cc(-c3ccccc3)c(C#N)c(=O)[nH]2)cc1S(N)(=O)=O`, the growth with SK-MEL-2 melanoma is 104%; in the experiment on SN12C renal, 124%; in the experiment with UO-31 renal, 89.8%; in the experiment with TK-10 renal it was 96.8%; with ACHN renal, 103%; in the experiment on A498 renal it was 91.2%. The growth in the experiment with CCRF-CEM leukemia is 113%; in the experiment with MOLT-4 leukemia it was 136%; in the experiment on SR leukemia, 100%; in the experiment on RPMI-8226 leukemia, 100%; in the experiment on OVCAR-8 ovarian it was 113%; in the experiment with OVCAR-5 ovarian, 99.3%. Also, the growth was 102% in the experiment with OVCAR-4 ovarian; 99.4% in the experiment on SK-OV-3 ovarian; 126% in the experiment with IGROV1 ovarian; 109% in the experiment with OVCAR-3 ovarian; 109% in the experiment with HS 578T breast; 105% in the experiment on NCI/ADR-RES ovarian.

Turning to `CN1CCN(C(=O)Oc2cc3c(c4ccccc24)[C@H](CCl)CN3C(=O)c2cc3cc(OCCCN4CCC4)ccc3[nH]2)[C@@H]2CSSC[C@H]21`, the growth in the experiment with SK-MEL-2 melanoma was -83.7% (active); in the experiment with SN12C renal, -75.8% (active); with UO-31 renal, -0.968% (active); in the experiment on TK-10 renal, 11.7%; with ACHN renal, -22.8% (active); with CAKI-1 renal, 1.34% (active). Moreover, the growth with A498 renal was -18.7% (active); in the experiment on CCRF-CEM leukemia, -28% (active); with MOLT-4 leukemia, -9.2% (active); in the experiment with SR leukemia, 5.86% (active); in the experiment with RPMI-8226 leukemia it was -23.6% (active); in the experiment with OVCAR-8 ovarian, -32.4% (active). Moreover, the growth is -18.1% (active) with OVCAR-5 ovarian; 12.5% in the experiment on OVCAR-4 ovarian; -13.2% (active) in the experiment with SK-OV-3 ovarian; 2.74% (active) with IGROV1 ovarian; 4.14% (active) with OVCAR-3 ovarian; -12.2% (active) in the experiment with HS 578T breast. Also, in the experiment on NCI/ADR-RES ovarian, the growth was -23.1% (active).

Regarding `O=C1Nc2cc(-c3ccc(NS(=O)(=O)c4ccc(-c5ccccc5)cc4)cc3)ccc2/C1=C/c1ccc[nH]1`, the growth was 83.1% in the experiment on SK-MEL-2 melanoma; 16.3% in the experiment on SN12C renal; 68.5% in the experiment on UO-31 renal; 49% in the experiment with TK-10 renal; 47.4% in the experiment with ACHN renal; 40.7% with CAKI-1 renal. In addition, the growth in the experiment on A498 renal was 75.6%; in the experiment on CCRF-CEM leukemia it was 32.2%; in the experiment with MOLT-4 leukemia, 27.6%; in the experiment with SR leukemia, -33.1% (active); in the experiment on OVCAR-8 ovarian, 52.2%; in the experiment on OVCAR-5 ovarian it was 61.7%. Further, the growth was 21.3% in the experiment on OVCAR-4 ovarian; 98.2% in the experiment on SK-OV-3 ovarian; 73% in the experiment with IGROV1 ovarian; -19.4% (active) in the experiment with OVCAR-3 ovarian; 59.4% in the experiment with HS 578T breast; 62.9% in the experiment on NCI/ADR-RES ovarian.

Turning to `O=c1ccc(Cn2c(C(F)(F)F)cc3c(Cl)ncnc32)c[nH]1`, the growth with SK-MEL-2 melanoma is -86.2% (active); in the experiment on SN12C renal it was 47.9%; with UO-31 renal it was -88.4% (active); in the experiment on TK-10 renal it was 111%; with ACHN renal, -54.5% (active); in the experiment on CAKI-1 renal it was 78.1%. Besides, the growth in the experiment on A498 renal was 136%; in the experiment with CCRF-CEM leukemia, 11.8%; in the experiment with MOLT-4 leukemia, -26.6% (active); in the experiment with SR leukemia it was -53.9% (active); with RPMI-8226 leukemia it was 81.1%; in the experiment on OVCAR-8 ovarian, 0.681% (active). In addition, the growth in the experiment on OVCAR-5 ovarian is 126%; with OVCAR-4 ovarian it was -2.63% (active); with SK-OV-3 ovarian, 119%; in the experiment with IGROV1 ovarian, -67.4% (active); with OVCAR-3 ovarian it was -20% (active); in the experiment with HS 578T breast, -14.4% (active). Further, in the experiment on NCI/ADR-RES ovarian, the growth was 61.3%.

In the case of `FC(F)(F)c1cc2c(Cl)ncnc2n1CCN1CCOCC1`, the growth in the experiment on SK-MEL-2 melanoma is 47.7%; in the experiment on SN12C renal, 75.6%; in the experiment on UO-31 renal, -92.7% (active); in the experiment on TK-10 renal, 102%; in the experiment on ACHN renal, -45.4% (active); in the experiment on CAKI-1 renal, 75%. In addition, the growth in the experiment on A498 renal is 116%; in the experiment on CCRF-CEM leukemia, 36.6%; in the experiment on MOLT-4 leukemia, 20.2%; in the experiment with SR leukemia it was -50.8% (active); in the experiment on RPMI-8226 leukemia, 103%; in the experiment with OVCAR-8 ovarian, 64.7%. Further, the growth in the experiment with OVCAR-5 ovarian was 98.4%; in the experiment with OVCAR-4 ovarian it was 19.7%; in the experiment on SK-OV-3 ovarian, 101%; with IGROV1 ovarian, -58.3% (active); in the experiment on OVCAR-3 ovarian, 38.5%; with HS 578T breast it was 95.8%.
